Source: PubChem BioAssay
Shown are actives, neighbours in structure and some others; about 11% of the full set was active somewhere.
ALDH1A1 inh: blocks purified human ALDH1A1 activity; P00352; Purified ALDH1A1, NADH fluorescence, propionaldehyde substrate; Potency, µM (doses to about 75.3 µM), for the others: at the top dose activity, negative = inhibition, usual class: inhibitors; actives 7.3% (n = 220,000); AID 1030;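 note: potency is the fitted concentration of half-maximal effect; plate controls were no enzyme wells and a reference inhibitor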
Target sequence (P00352 whole entry, looked up): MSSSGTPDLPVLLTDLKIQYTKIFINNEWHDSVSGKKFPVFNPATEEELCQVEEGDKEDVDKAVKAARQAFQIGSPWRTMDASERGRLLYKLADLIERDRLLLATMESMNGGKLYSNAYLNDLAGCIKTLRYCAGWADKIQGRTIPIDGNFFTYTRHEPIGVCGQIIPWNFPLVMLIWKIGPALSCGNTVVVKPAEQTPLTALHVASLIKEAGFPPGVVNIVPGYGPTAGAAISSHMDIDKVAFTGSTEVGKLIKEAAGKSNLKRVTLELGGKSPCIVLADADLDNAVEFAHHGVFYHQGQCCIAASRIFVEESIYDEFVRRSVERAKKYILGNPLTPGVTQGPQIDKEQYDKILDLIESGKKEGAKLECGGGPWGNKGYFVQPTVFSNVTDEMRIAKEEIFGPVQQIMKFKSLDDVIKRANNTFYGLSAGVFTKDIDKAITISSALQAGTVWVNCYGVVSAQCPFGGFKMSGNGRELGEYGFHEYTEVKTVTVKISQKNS
HPGD block: HPGD (human) dehydrogenase inhibition | AID 894 | actives 4.3% (n = 150,000) | P15428 | Potency, µM, for the others: at the top dose activity change, negative = inhibition, actives largely listed as inhibitors | purified HPGD, NADH fluorescence kinetic, PGE2 substrate; note: potency is the fitted concentration of half-maximal effect
Target sequence (P15428 whole entry, looked up): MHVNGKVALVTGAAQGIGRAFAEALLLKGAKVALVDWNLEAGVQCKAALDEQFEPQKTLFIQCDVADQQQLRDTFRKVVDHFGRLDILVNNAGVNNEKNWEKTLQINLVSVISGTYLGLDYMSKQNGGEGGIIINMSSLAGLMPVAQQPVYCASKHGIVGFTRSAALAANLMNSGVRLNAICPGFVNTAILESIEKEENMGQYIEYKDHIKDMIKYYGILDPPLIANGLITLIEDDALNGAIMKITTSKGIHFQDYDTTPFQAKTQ
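20 nM HPGD preincubated 15 min at room temperature with compound in 50 mM Tris-HCl pH 8, 0.01% Tween 20. Started with 1 mM NAD+ and 30 uM prostaglandin E2; NADH fluorescence (360/450 nm) read 5 times over 30-s intervals, last minus first.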
PNC assembly inh: blocks assembly of the perinucleolar compartment | activity change (PNC), negative = inhibition, % at 10 µM | PC3M PTB-GFP, PNC prevalence imaging, 16 h; hits give low values | actives 3.1% (n = 140,000);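 active = readout at or below -70, meaning at least 70% loss of cells showing the perinucleolar compartment, a nuclear body marking cancer cells; inconclusive = readout between -30 and a set limit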;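 note: plate controls were DMSO wells for no effect and camptothecin positive control wells for full effect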
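Read-out is percentage of cells bearing a perinucleolar compartment, from automated 20x imaging of fixed, Hoechst-stained PC3M PTB-GFP cells. Cells were seeded 4 h, then exposed 16 h to compound (23 nl of library stock) in duplicate plates.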
IMPase inh: membrane-permeable compound that blocks inositol monophosphatase; inhibition (IP1 accumulation), % at 46.1 µM; CHO-M1 cells, IP1 accumulation, HTRF TR-FRET ratio; P97697; 120,000 tested, under 10 active; active = well fitted curve in the direction sought with a large enough effect in the signal ratio, not every such curve was filed as active; inconclusive = small, poorly fitted or top-dose-only effect, or a change in a side signal; inactive = no such curve, though single readings can be large or run the other way; the % refers to the signal ratio;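 note: cells stimulated with carbachol in lithium chloride buffer; plate controls were DMSO basal wells for no effect and reference inhibitor wells for full effect; higher means more IMPase inhibition seen as more IP1 and lower FRET ratio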
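In this qHTS, compounds (final up to 46 uM) act on CHO-M1 cells that are then activated through the M1 receptor with carbachol, in pH 7.4 buffer containing 50 mM LiCl, for 30 min. IP1 accumulation is quantified by the IP-One immunoassay.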
12-hLO inh: blocks human 12-lipoxygenase activity; P18054; purified 12-hLO, xylenol orange hydroperoxide absorbance; Potency, µM (doses to about 57.1 µM), for inactives: top-dose activity change, negative = inhibition, usual class: inhibitors; actives 0.12% (n = 150,000); AID 1452; active = well fitted curve in the direction sought with a large enough effect; inconclusive = small, poorly fitted or top-dose-only effect, or another doubt; inactive = no such curve, though single readings can be large; an effect the other way counts as inactive or inconclusive; note: potency is the fitted concentration of half-maximal effect; nearly all actives have a fitted effect of over 55% in size
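Hydroperoxide output read as Fe(III)-xylenol orange absorbance, 573-to-405 nm ratio, after 30 min reaction with 40 uM arachidonic acid. Enzyme: 150 nM purified human 12hLO, 15 min compound preincubation; 25 mM Hepes pH 7.0, room temperature.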
IMPase Li inh: membrane-permeable IMPase blocker, potentiated with lithium | actives 0.35% (n = 210,000) | Potency, µM (doses to about 59.4 µM), for the others: at the top dose activity, negative = IMPase inhibition, actives largely listed as inhibitors | AID 1457 | CHO-M1 cells, IP1 TR-FRET (IP-One), carbachol + lithium; active = well fitted curve in the direction sought with a large enough effect; inconclusive = small, poorly fitted or top-dose-only effect, or another doubt; inactive = no such curve, though single readings can be large; an effect the other way counts as inactive or inconclusive;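 note: IP1 builds up when IMPase is blocked and the TR-FRET signal falls; potency is the fitted concentration of half-maximal effect; plate controls were basal vehicle for no effect and high inhibitor control for full effect; nearly all actives have a fitted effect of over 50% in size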
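Test compounds were applied to CHO-M1 cells previously cultured for 16–30 h at 2000 per well. A small lithium amount accompanied them; after 30 min at 37C, IP1 was quantified by TR-FRET.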
* hit, by the source's call; [ ] = dose if it differs, or a comment. Unless noted, calls come from the whole dose curve; as a rule, active = well fitted inhibition curve with a large enough effect (not every such curve was filed as active); inconclusive = small, poorly fitted or top-dose-only effect, or another doubt; inactive = no such curve, though single readings can be large or run the other way. Unless noted, % is set by controls: 0 for no effect and ±100 for the full control effect.

`Cc1cc2cc(C(c3nnnn3C3CCCC3)N(Cc3cccnc3)Cc3ccco3)c(=O)[nH]c2cc1C` (stereo not given) gave ALDH1A1 inh 14µM*, HPGD block inconclusive, PNC assembly inh 11, IMPase inh 2, 12-hLO inh -3% and IMPase Li inh 20%[38.3 µM].
For CCOc1ccc(Cc2nnc(N)s2)cc1OCC the results were ALDH1A1 inh 24%, HPGD block -5%, PNC assembly inh -86*, IMPase inh -6, 12-hLO inh 1% and IMPase Li inh 21%[38.3 µM].
For O=C(Nc1nnc(CSCc2ccc(F)cc2)s1)c1ccc([N+](=O)[O-])cc1 the results were ALDH1A1 inh inconclusive, HPGD block inconclusive, PNC assembly inh -96*, 12-hLO inh 1% and IMPase Li inh -4%.
For COc1ccc(CCCc2nnc(SCC(=O)NN)o2)cc1 the results were ALDH1A1 inh 7.9µM* and IMPase Li inh -7%.
Screening N#CC1=C(N)NC(SCc2ccc(Cl)cc2)=C(C#N)C12CCCCC2 returned ALDH1A1 inh 13µM*, HPGD block -25%, PNC assembly inh -27, IMPase inh -16, 12-hLO inh -24% and IMPase Li inh 24%[38.3 µM].
For Cc1ccc(O)c(-c2cc(-c3ccccc3[N+](=O)[O-])[nH]n2)c1 the results were ALDH1A1 inh 11%, HPGD block 4.5µM*, PNC assembly inh 4, 12-hLO inh -10% and IMPase Li inh 5%.
`Cc1[nH][nH]c(=O)c1C(c1c(C)[nH][nH]c1=O)c1cn(Cc2ccc(Cl)c(Cl)c2)c2ccccc12` gave ALDH1A1 inh 3.5µM*, HPGD block -4%, PNC assembly inh -2, 12-hLO inh -7% and IMPase Li inh 13%.
Screening O=C(O)/C=C\C=C/c1ccc2c(c1)OCO2 returned ALDH1A1 inh -9%[13.5 µM], HPGD block -25%, 12-hLO inh -3%[11.4 µM] and IMPase Li inh 2%.
For Cc1occc1C(=O)NCc1cccs1 the results were ALDH1A1 inh 6%, HPGD block inconclusive, PNC assembly inh 7, IMPase inh 9, 12-hLO inh 5% and IMPase Li inh -5%.
Cc1nnc(Nc2ccc(C(=O)N3CCOCC3)cc2)c2ccccc12 was read as ALDH1A1 inh 9%, HPGD block 16µM*, PNC assembly inh 7, IMPase inh -7, 12-hLO inh 5% and IMPase Li inh 22%[38.3 µM].
Cc1ccc(NC(=O)CSc2nc3ccccc3c(=O)n2Cc2cccs2)cc1 was read as ALDH1A1 inh 4%, HPGD block -17%, PNC assembly inh -7, IMPase inh -6, 12-hLO inh -5% and IMPase Li inh 13µM*.
CCOC(=O)C1CCCN(C(=O)c2cc3ncc(Br)cn3n2)C1 (stereo not given) was read as ALDH1A1 inh 4%, HPGD block -29%, PNC assembly inh 7, IMPase inh 0, 12-hLO inh -2% and IMPase Li inh 20%[38.3 µM].
Screening Cc1ccccc1-n1c(-c2ccncc2)n[nH]c1=S returned ALDH1A1 inh 16µM*, HPGD block inconclusive, PNC assembly inh inconclusive, IMPase inh 9, 12-hLO inh 0% and IMPase Li inh 13%[38.3 µM].
Cc1cccc(NC(=O)CN2C(=O)c3cccc4cccc2c34)c1C was read as IMPase inh -1.
Screening Cc1ccc2c(c1)C1C=CCC1C(C(=O)O)N2 (stereo not given) returned ALDH1A1 inh inconclusive, HPGD block 20µM*, PNC assembly inh 36, 12-hLO inh -3% and IMPase Li inh 6%.
`Cc1ccc(/C=C/C(=O)NCC2COc3ccccc3O2)o1` (stereo not given) gave ALDH1A1 inh 6.3µM* and IMPase Li inh -8%.
For NC(=O)C1CCN(C(=O)CSc2nc3ccccc3o2)CC1 the results were ALDH1A1 inh 19%, HPGD block -6%, PNC assembly inh -128*, IMPase inh 3, 12-hLO inh -3% and IMPase Li inh 0%.
`O=C(NCc1n[nH]c(=S)n1-c1ccccc1)c1cccs1` gave ALDH1A1 inh 0% and IMPase Li inh -3%.
`Cc1ccc(NC(=O)CCNC(=O)c2ccccc2Cl)cc1S(=O)(=O)N(C)C` gave ALDH1A1 inh 3%, HPGD block 0%, PNC assembly inh inconclusive, 12-hLO inh 2% and IMPase Li inh 2%.
Screening CNc1nc(-c2ccccc2C(F)(F)F)nc2ccccc12 returned ALDH1A1 inh 3%, HPGD block -9%, 12-hLO inh 6% and IMPase Li inh 3%.
CN(C)CCCO[C@H]1[C@H]([C@H](O)CO)O[C@H]2OC(C)(C)O[C@@H]21 was read as IMPase inh 4 and 12-hLO inh -4%.
Screening CC(C)Cn1c(-c2ccc(Br)o2)n[nH]c1=S returned ALDH1A1 inh 10µM*, HPGD block -19%, PNC assembly inh -24, 12-hLO inh -2% and IMPase Li inh -5%.
COc1ccc(-c2[nH]ncc2CN2CCN(C(=O)c3ccco3)CC2)cc1F was read as ALDH1A1 inh -16%.
Screening COc1cccc(-c2nc(NCCNC(C)=O)c3ccccc3n2)c1 returned ALDH1A1 inh 4% and IMPase Li inh 6%.
For COC/C=C/C1=CC2=CC(=O)C(C)(OC(=O)c3cnc4ccccc4n3)C(=O)C2=CO1 (stereo not given) the results were ALDH1A1 inh 0%, HPGD block -8%, 12-hLO inh 4% and IMPase Li inh 15%.
`CS(=O)(=O)Nc1cccc(-c2ccc3ncnc(Nc4ccccc4)c3c2)c1` gave ALDH1A1 inh -4% and IMPase Li inh 28%.
`CC(C)=CCC/C(C)=C/CO/N=C1/C[C@@H](O)[C@@H](O)[C@@H]2[C@@H]3C(=O)N(c4cccc(Oc5ccccc5)c4)C(=O)[C@H]3CC[C@H]12` gave ALDH1A1 inh 2%[13.5 µM].
For Cc1nc(SCC(=O)Nc2ccnc3ccccc23)n[nH]1 the results were ALDH1A1 inh 18µM*, HPGD block -10%, PNC assembly inh 6, IMPase inh -3, 12-hLO inh 5% and IMPase Li inh 28%[38.3 µM].
`Cc1ccc(S(=O)(=O)c2cccc(S(=O)(=O)N3CCCC3)c2)cc1S(=O)(=O)N1CCCC1` gave ALDH1A1 inh inconclusive, HPGD block -6%, PNC assembly inh -21, IMPase inh 15, 12-hLO inh -3% and IMPase Li inh 24%[38.3 µM].
Screening COc1cccc(/C=N/Nc2ncnc3scc(-c4ccccc4)c23)c1O returned ALDH1A1 inh 4%, HPGD block 20µM*, PNC assembly inh -101*, 12-hLO inh -11% and IMPase Li inh 6%.
Screening COc1ccc(C(=O)c2c[nH]c(C(=O)NCC3CCCO3)c2)cc1 (stereo not given) returned ALDH1A1 inh inconclusive, HPGD block 2µM*, PNC assembly inh 19, IMPase inh 7, 12-hLO inh -10% and IMPase Li inh -3%[38.3 µM].
